According to PMC4336329 (PLoS ONE, 2015):
The campaign covered roughly 310,000 compounds. About 2,200 (0.71%) showed an effect of 50% or more. Effects have a minus sign here. This is one part of a sample in which strong results are shown more often than they occur.

target: human ether-à-go-go-related gene (hERG) potassium channel (human, UniProt Q12809); assay: primary screen, population patch clamp on CHO cells stably expressing hERG; higher = less effect of the substance
Sequence (Q12809 whole entry, looked up): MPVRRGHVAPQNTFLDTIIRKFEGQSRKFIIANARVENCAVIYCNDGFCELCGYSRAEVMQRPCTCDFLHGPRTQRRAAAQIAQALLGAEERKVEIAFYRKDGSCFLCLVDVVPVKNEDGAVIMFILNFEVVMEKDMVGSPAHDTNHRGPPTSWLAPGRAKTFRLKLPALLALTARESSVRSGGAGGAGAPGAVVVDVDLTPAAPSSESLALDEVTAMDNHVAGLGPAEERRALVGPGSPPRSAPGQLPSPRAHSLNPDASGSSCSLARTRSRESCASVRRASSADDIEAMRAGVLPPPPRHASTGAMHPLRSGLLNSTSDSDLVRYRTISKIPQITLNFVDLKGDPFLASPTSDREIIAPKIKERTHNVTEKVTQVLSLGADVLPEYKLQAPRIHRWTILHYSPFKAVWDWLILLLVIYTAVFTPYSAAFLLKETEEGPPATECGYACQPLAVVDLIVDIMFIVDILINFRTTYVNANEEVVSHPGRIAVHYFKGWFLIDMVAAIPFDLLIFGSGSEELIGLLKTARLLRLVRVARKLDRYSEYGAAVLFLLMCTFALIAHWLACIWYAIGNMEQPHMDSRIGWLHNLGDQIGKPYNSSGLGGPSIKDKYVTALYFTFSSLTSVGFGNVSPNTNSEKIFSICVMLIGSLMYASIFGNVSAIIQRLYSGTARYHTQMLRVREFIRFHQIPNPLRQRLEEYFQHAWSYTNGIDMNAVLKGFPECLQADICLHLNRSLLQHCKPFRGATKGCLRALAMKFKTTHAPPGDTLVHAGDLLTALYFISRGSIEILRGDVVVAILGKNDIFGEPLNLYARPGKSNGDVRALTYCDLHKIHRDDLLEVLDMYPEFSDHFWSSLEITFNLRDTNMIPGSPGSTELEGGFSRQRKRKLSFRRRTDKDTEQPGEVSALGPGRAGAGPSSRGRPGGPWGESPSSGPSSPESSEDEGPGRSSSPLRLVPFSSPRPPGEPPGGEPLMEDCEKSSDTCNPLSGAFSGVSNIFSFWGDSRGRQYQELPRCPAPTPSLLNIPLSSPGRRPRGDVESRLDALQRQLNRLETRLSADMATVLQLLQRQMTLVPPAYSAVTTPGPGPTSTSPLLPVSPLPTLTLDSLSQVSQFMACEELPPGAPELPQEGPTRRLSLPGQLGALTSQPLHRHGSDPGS

Compound | hERG current change (%, negative = inhibition) at 1uM [%]
COCCCn1c(=N)c(C(N)=S)cc2c(=O)n3cccc(C)c3nc21 | -70.3
COc1ccc(N/C(N)=N/c2nc(C)cc(C)n2)c(OC)c1 | -2.86
Cc1c(CCOC(=O)c2ccc([N+](=O)[O-])cc2)sc[n+]1CC(=O)c1ccccc1.[Br-] | -6.66
CC1C(=O)N2CCCc3cc(NC(=O)C(=O)NCc4ccccn4)cc1c32 (stereo not shown) | 8.33
O=C1Nc2ccc(Cl)cc2/C1=C/C1CC=CCC1 (stereo not shown) | 7.83
CCOC(=O)c1c(C)[nH]c(N=Nc2cccc(OC)c2)c1C | 6.77
O=C(CSc1nnc(-c2ccccc2)n1Cc1ccco1)NCc1ccc2c(c1)OCO2 | -22.2
CCC(CCC(=O)Nc1ccn(-c2ccccc2)n1)C(=O)O (stereo not shown) | 7.09
CC(=O)n1cc(/C=N/NC(=O)c2cccc(O)c2)c2ccccc21 | 13.7
CSc1oc(-c2cccs2)nc1S(=O)(=O)c1ccccc1 | 4.25
CNC(=O)CC1C(=O)N(c2ccc(Cl)cc2)C(=S)N1CCc1ccc(OC)c(OC)c1 (stereo not shown) | 10.1
O=c1c2ccccc2n2cnnc2n1-c1ccccc1 | 2.26
COc1ccc(CN(C)CC2CCCN(CCc3ccc(F)cc3)C2)cc1OC (stereo not shown) | -8.47
O=C(N1CCN(CCO)CC1)N1c2ccccc2C=Cc2ccccc21 | 13
Cc1ccc(C(=O)COC(=O)c2ccc3c(c2)C(=O)N(c2cccc4ncccc24)C3=O)cc1C | 4.09
CC(C)Oc1cccc(C(=O)C2CCCN(Cc3cccn3-c3cccnc3)C2)c1 (stereo not shown) | 12.4
CN(CC1CCCN(CCc2cccc(C(F)(F)F)c2)C1)C(=O)c1ccco1 (stereo not shown) | -38.3
Cc1ccc(C(=O)COC(=O)CCC(=O)Nc2ccccc2Cl)cc1[N+](=O)[O-] | 8.32
CCOc1ccc(N2C(=O)c3cccnc3C2Nc2ccc(OC)cc2)cc1 (stereo not shown) | 1.01
O=C(CCS(=O)(=O)Cc1ccccc1)N1CCN(c2ccc([N+](=O)[O-])cc2)CC1 | -81
CC(C)CCN(C(=O)Nc1ccc(Cl)cc1)C1CCN(C(C)C)CC1 | -57.6

Compound | hERG current change (%, negative = inhibition) at 1uM [%]
CCN(CC)CCCNC(=S)Nc1ccc(Br)cc1 | -8.09
CN1/C(=C\C=C\C2=[N+](C)c3ccc4ccccc4c3C2(C)C)C(C)(C)c2ccccc21.[O-][Cl+3]([O-])([O-])[O-] | -43.6
COc1cc(C(=O)NC2CCN(Cc3ccccc3)CC2)cc(Cl)c1OC | -1.24
CCCNC(=O)COc1coc(CN2CCN(Cc3ccccc3)CC2)cc1=O | 15.2
COc1ccc(F)cc1CN1CCN(CC(=O)Nc2ccccc2C(=O)NC2CC2)CC1 | -88.8
C=CCn1c(C2CC2)n[nH]c1=S | 1.66
COc1cccc(CNC(=O)CCC2CCCN(Cc3ccc(OC(F)F)cc3)C2)c1 (stereo not shown) | -80.1
CCOC(=O)CNc1c(-c2ccc(O)cc2)nc2ccc(Cl)cn12.Cl | -13.3
Cc1ccc(OCC(=O)N2CCCC(N3CCN(c4ccc(F)cc4)CC3)C2)cc1 (stereo not shown) | -90.2
O=C(CCCC(=O)N1CCN(c2ccc([N+](=O)[O-])cc2)CC1)c1ccccc1 | -66
O=C(COc1ccccc1Cl)NC(=S)Nc1ccc(CN2CCOCC2)cc1 | 15.7
COc1ccc(CNS(=O)(=O)c2c(C(=O)N3CCCCCC3)c(C)n(C)c2C)cc1 | 10.5
COc1ccc2[nH]c(=O)c(CN(Cc3cccnc3)S(=O)(=O)c3ccccc3F)cc2c1 | 7.89
CCOC(=O)c1oc2ccccc2c1NC(=O)c1ccc(S(=O)(=O)N2CCCC2)cc1 | -6.45
O=C(Nc1cccc2ccccc12)/C(=C/c1cccc([N+](=O)[O-])c1)NC(=O)c1cccs1 | -37.8
Cc1ccc2c(c1)nnn2C1CCN(CC(=O)N2CCN(c3ccc(F)cc3)CC2)CC1 | -52.5
CCOC(=O)C1(CCc2ccccc2)CCN(Cc2cc(OC)c(OC)cc2OC)CC1 | -68.1
O=C(NC1CCN(Cc2ccc(Cl)cc2Cl)CC1)c1ccccc1 | -6.37
CCCCCNC(=O)[C@@H]1CSC2c3ccccc3C(=O)N21 (stereo partly shown) | 14
COc1ccc(NS(=O)(=O)c2cccs2)cc1S(=O)(=O)N1CCOCC1 | 14.7
Cc1nc2c(C)cccn2c1/C(O)=C1\C(=O)C(=O)N(CCN(C)C)C1c1ccco1 (stereo not shown) | 11.2

Compound | hERG current change (%, negative = inhibition) at 1uM [%]
O=C(Cc1cccc(NC(=O)C2CCCN(C(=O)C3CCC3)C2)c1)Nc1cccc(C(=O)N2CCCC2)c1 (stereo not shown) | 9.32
O=C(c1ccco1)N1CCN(c2ncnc3c2[nH]c2ccc(Cl)cc23)CC1 | -70.1
Cc1nc(NCCC(C)C)c2nnn(Cc3ccccc3)c2n1 | 11.3
CCCCCn1c(N2CCC(Cc3ccccc3)CC2)nc2c1c(=O)[nH]c(=O)n2C | 11.2
O=C(Nc1ccccc1N1CCN(C(=O)c2ccc(Cl)cc2)CC1)c1cccc(F)c1 | -81.2
CCCCNC(=O)N1CCOCCOCCN(C(=O)NCCCC)CCOCCOCC1 | 7.75
Nc1nc(N2CCOCC2)nc2ccccc12 | -8.34
COCCNc1c2c(nc3ccccc13)CCC2.Cl | -41.5
Cc1ccc(S(=O)(=O)N2CCN(c3ccc(C(F)(F)F)cc3[N+](=O)[O-])CC2)cc1 | 2.51
CCN(CC)CCN(C(=O)c1ccc(C(=O)c2ccccc2)cc1)c1nc2c(OC)cccc2s1.Cl | -33
O=C(N/C(=C\c1ccccc1Cl)C(=O)N1CCOCC1)c1ccc([N+](=O)[O-])cc1 | -31.6
O=C(Cn1c(=O)cnc2ccccc21)N1CCN(S(=O)(=O)c2ccccc2Br)CC1 | 36.9
Cc1[nH]c2ccccc2c1-c1ccc(Cl)nn1 | 13.8
CCOC(=O)CSc1nc2c(c(=O)[nH]c(=O)n2C)n1CCCc1ccccc1 | 1.75
O=[N+]([O-])c1ccc(N2CCOCC2)c2cccnc12 | -7.04
CCOC(=O)c1sc2nc(C)nc(NCc3ccccc3)c2c1C | 16.7
COc1ccc(C(=O)c2c3ccc(C(F)(F)F)cc3[n+]([O-])n2CCCC(N)=O)cc1 | -21.6
O=C(CN1CCN(Cc2ccccc2Cl)CC1)N=Nc1c(O)[nH]c2ccccc12 | -5.17
O=C(CCS(=O)(=O)c1ccc(Br)cc1)N1CCN(c2ccccc2Cl)CC1 | 2.11
COC(=O)c1sccc1-n1cccc1C(=O)C(=O)N1CCCC1 | 6.84
CCc1ccc(NC(=S)N(CCN2CCCCC2)Cc2ccco2)cc1 | -34.7

Compound | hERG current change (%, negative = inhibition) at 1uM [%]
COc1ccc(CCN(C)C/C=C/c2ccccc2[N+](=O)[O-])cc1OC | -54.3
O=C1CC(N2CCN(C/C=C/c3ccccc3)CC2)C(=O)N1Cc1cccs1 (stereo not shown) | -50.8
COc1cc(NC(=O)CN2CCCCCC2)cc(OC)c1 | 13.5
Cl.OC(COc1ccccc1)CN1CCC(Cc2ccccc2)CC1 (stereo not shown) | -78
COc1ccccc1NS(=O)(=O)c1cc(NC(=O)C2CC2)ccc1N1CCOCC1 | 19.5
O=C(c1ccc(Cl)cc1)c1cc([N+](=O)[O-])ccc1N1CCOCC1 | 10.3
CCOc1ccc(N(CC(=O)NC2CCCCC2)C(=O)CNC(=O)c2ccco2)cc1 | -5.99
O=C(O)c1ccc(C[n+]2c(-c3ccccc3)csc2Nc2ccccc2)cc1.[Br-] | 8.98
Clc1ccc(-c2csc(N3CCN(c4ccccc4)CC3)n2)cc1 | 6.51
CN(Cc1ccccc1)C(=O)N1CCOCC1 | 17.7
CCOC(=O)c1c(CSc2ccccc2)n(C)c2cc(Br)c(O)c(CN(C)C)c12 | -3.17
O=C1NC(C(F)(F)F)(C(F)(F)F)N=C2SC=CN12 | 1.69
Cc1coc2cc3oc(=O)c(CCC(=O)N4C[C@H]5C[C@@H](C4)c4cccc(=O)n4C5)c(C)c3cc12 | -16.8
O=C(Nc1ccnn1C1CCN(C2CCOCC2)CC1)c1cccc(F)c1 | 1.92
CCOC(=O)c1cccc(NC(=O)CCNS(=O)(=O)c2cc(Br)cnc2N)c1 | 14.4
CC(=O)Nc1ccc(S(=O)(=O)NCC(=O)OCC(=O)N2CCc3ccccc32)cc1 | 2.85
O=C(c1cn(-c2ccccc2)nc1-c1cccs1)N1CCOCC1 | 4.92
Cc1ccc(CN2CCN(Cc3cccn3-c3nccs3)CC2CCO)cc1 (stereo not shown) | -79.7
Cc1ccc(-n2c(-c3ccccc3)c[n+]3c2CCC3)cc1.[Br-] | -2.23
